System: p38-delta
Conditions: concentration: 1 μM,replicates: in singlicate; n = 1
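Also: KINOMEscan kinase panel screen.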

| Structure (SMILES) | %Inh |
| --- | --- |
| CSc1nccc(-c2c(-c3ccc(F)cc3)ncn2CCCN2CCOCC2)n1.Cl [SB-217146] | 0% |
| C[C@@H]1CNc2c(sc3ccc4nc(-c5ccncc5)ccc4c23)C(=O)N1 | 11% |
| CCOC(=O)N1CCC(n2cnc(-c3ccc(F)cc3)c2-c2ccnc(N)n2)CC1 [SB-219952] | 0% |
| CN1CCN(CCCNc2nccc(-c3c(-c4ccc(F)cc4)nn4cc(C(N)=O)ccc34)n2)CC1 [GW622475] | 26% |
| COc1cc(Nc2nccc(N3CCC(NC(=O)c4cccc(C#N)c4)C3)n2)cc(OC)c1OC (centres unmarked) [GSK1379751] | 22% |
| O=C1NCCc2[nH]c(-c3ccncc3)cc21 | 62% |
| O=C(Nc1cccc(C(F)(F)F)c1)c1cccc(Oc2ccc3nccn3n2)c1 | 0% |
| CCN1CCN(CCCC(=O)Nc2n[nH]c3nc(-c4ccc(O)cc4)c(Br)cc23)CC1 [SB-731579] | 30% |
| Cc1n[nH]c2cc(Nc3ccnc(Nc4cccc(CN5CCOCC5)c4)n3)ccc12 [GW682569] | 28% |
| Cl.Cl.NC[C@H](CC1CCCCC1)NC(=O)c1ccc(-c2ccnc3[nH]ccc23)s1 [GSK1581428] | 7% |
| Cc1ccc(Nc2ccnc(Nc3ccc4c(c3)CS(=O)(=O)C4)n2)cc1O.Cl [GW579362] | 99.8% |
| CCNCC(Cc1ccccc1)NC(=O)c1cc(Br)c(-c2ccnc3[nH]ccc23)s1.Cl.Cl (centres unmarked) [GSK1383280] | 53% |
| Cn1ccc2ncnc(Oc3ccc(NC(=O)Nc4cccc(C(F)(F)F)c4)c(F)c3)c21 | 0% |
| CCCC(=O)Nc1n[nH]c2ncccc12 [SB-601436] | 0% |
| Cn1ccc2ncnc(Oc3ccc(NC(=O)Nc4ccnc(C(F)(F)F)c4)c(Cl)c3)c21 | 25% |
| CCn1c(-c2nonc2N)nc2cncc(Br)c21 [SB-738004] | 0% |
| Cc1nnc(-c2ccc3occ(-c4ccc(S(C)=O)cc4)c3n2)o1 (centres unmarked) | 0% |
| C[C@@H]1CCN(C(=O)N2CCCC2)C[C@@H]1N(C)c1ncnc2[nH]ccc12 | 25% |
| CC(=O)Nc1ccc(-c2cc3ncnc(SCC(=O)O)c3s2)cc1 | 29% |

| Structure (SMILES) | %Inh |
| --- | --- |
| CC(C)c1nc(-c2cccc(NS(=O)(=O)c3ccccc3)c2)c(-c2ccnc(Nc3ccc4c(c3)CN(C)CC4)n2)s1 [GSK1649598] | 48% |
| CC(C)S(=O)(=O)N1CCN(Cc2ccc3c(c2)nc(NC(=O)c2ccsc2)n3C[C@H](O)c2ccccc2)CC1 [GW635815] | 47% |
| Cn1ccc2ncnc(Oc3ccc(NC(=O)Nc4cc(C(C)(C)C)on4)c(Cl)c3)c21 | 36% |
| CS(=O)(=O)c1cccc(CNc2nc(Nc3ccc4c(c3)[C@@H]3C[C@@H]4CNC3=O)ncc2C(F)(F)F)c1 | 69% |
| CC(=O)c1c(-c2ccncc2)[nH]c(-c2ccncc2)c1C [GW493036] | 49% |
| Cc1cccc2c(-c3ccncc3)c(-c3ccc(F)cc3)nn12.Cl [GW461487] | 39% |
| CN(c1ccc2c(c1)nc(NCc1ccc(F)cc1)n2C)c1ccnc(Nc2ccc(CS(C)(=O)=O)cc2)n1.Cl [GW813244] | 0% |
| COC(=O)c1cccc(NC(=O)NC2CCN(c3ccnc(NCc4ccc(F)cc4)n3)CC2)c1 [GSK1379860] | 34% |
| COc1cc2c(Nc3ccc(NC(=O)c4ccccc4)cc3)ncnc2cc1OCCCN1CCOCC1 [GSK301329] | 11% |
| Nc1nccc(-c2ccc3c(N)n[nH]c3c2)n1 [GSK1034945] | 36% |
| COc1ccc(Nc2nccc(N3CCC(NC(=O)c4cccc(C#N)c4)C3)n2)cc1 (centres unmarked) [GSK1379730] | 38% |
| N#Cc1cccc(C(=O)NC2CCN(c3ccnc(Nc4ccc(F)cc4)n3)C2)c1 (centres unmarked) [GSK1379708] | 38% |
| CN1CCN(CCNc2nc3cc(Oc4ccc(NC(=O)Nc5cc(C(F)(F)F)ccc5F)cc4)ccc3[nH]2)CC1.Cl.Cl [GW768504] | 0% |
| COc1cccc(OC)c1C(=O)Nc1cccc(-c2nn3ccccc3c2-c2ccnc(Nc3cccc(F)c3)n2)c1 [GSK361065] | 11% |
| Cl.c1ccc(Oc2ccc(Nc3ccnc4cc(-c5ccc(CN6CCNCC6)o5)ccc34)cc2)nc1 [GW567142] | 39% |
| CNC(=O)c1ccccc1Nc1nc(Nc2cccc(CS(C)(=O)=O)c2)ncc1C.O=CO [GSK1520489] | 2% |
| Cn1ccc2ncnc(Oc3ccc(NC(=O)Nc4cncc(C(F)(F)F)c4)c(Cl)c3)c21 | 0% |
| Cc1cccc(-c2nc(Nc3ccncc3)c3sccc3n2)n1 [GW869641] | 0% |

System: T1, p38-gamma
T1 construct: gene MAPK12
Conditions: concentration: 1 μM,replicates: in singlicate; n = 1

| Structure (SMILES) | %Inh |
| --- | --- |
| CSc1nccc(-c2c(-c3ccc(F)cc3)ncn2CCCN2CCOCC2)n1.Cl [SB-217146] | 2% |
| C[C@@H]1CNc2c(sc3ccc4nc(-c5ccncc5)ccc4c23)C(=O)N1 | 16% |
| CCOC(=O)N1CCC(n2cnc(-c3ccc(F)cc3)c2-c2ccnc(N)n2)CC1 [SB-219952] | 23% |
| CN1CCN(CCCNc2nccc(-c3c(-c4ccc(F)cc4)nn4cc(C(N)=O)ccc34)n2)CC1 [GW622475] | 13% |
| COc1cc(Nc2nccc(N3CCC(NC(=O)c4cccc(C#N)c4)C3)n2)cc(OC)c1OC (centres unmarked) [GSK1379751] | 0% |
| O=C1NCCc2[nH]c(-c3ccncc3)cc21 | 26% |
| O=C(Nc1cccc(C(F)(F)F)c1)c1cccc(Oc2ccc3nccn3n2)c1 | 27% |
| CCN1CCN(CCCC(=O)Nc2n[nH]c3nc(-c4ccc(O)cc4)c(Br)cc23)CC1 [SB-731579] | 0% |
| Cc1n[nH]c2cc(Nc3ccnc(Nc4cccc(CN5CCOCC5)c4)n3)ccc12 [GW682569] | 0% |
| Cl.Cl.NC[C@H](CC1CCCCC1)NC(=O)c1ccc(-c2ccnc3[nH]ccc23)s1 [GSK1581428] | 13% |
| Cc1ccc(Nc2ccnc(Nc3ccc4c(c3)CS(=O)(=O)C4)n2)cc1O.Cl [GW579362] | 23% |
| CCNCC(Cc1ccccc1)NC(=O)c1cc(Br)c(-c2ccnc3[nH]ccc23)s1.Cl.Cl (centres unmarked) [GSK1383280] | 0% |
| Cn1ccc2ncnc(Oc3ccc(NC(=O)Nc4cccc(C(F)(F)F)c4)c(F)c3)c21 | 62% |
| CCCC(=O)Nc1n[nH]c2ncccc12 [SB-601436] | 13% |
| Cn1ccc2ncnc(Oc3ccc(NC(=O)Nc4ccnc(C(F)(F)F)c4)c(Cl)c3)c21 | 0% |
| CCn1c(-c2nonc2N)nc2cncc(Br)c21 [SB-738004] | 7% |
| Cc1nnc(-c2ccc3occ(-c4ccc(S(C)=O)cc4)c3n2)o1 (centres unmarked) | 0% |
| C[C@@H]1CCN(C(=O)N2CCCC2)C[C@@H]1N(C)c1ncnc2[nH]ccc12 | 10% |
| CC(=O)Nc1ccc(-c2cc3ncnc(SCC(=O)O)c3s2)cc1 | 0% |

| Structure (SMILES) | %Inh |
| --- | --- |
| CC(C)c1nc(-c2cccc(NS(=O)(=O)c3ccccc3)c2)c(-c2ccnc(Nc3ccc4c(c3)CN(C)CC4)n2)s1 [GSK1649598] | 7% |
| CC(C)S(=O)(=O)N1CCN(Cc2ccc3c(c2)nc(NC(=O)c2ccsc2)n3C[C@H](O)c2ccccc2)CC1 [GW635815] | 0% |
| Cn1ccc2ncnc(Oc3ccc(NC(=O)Nc4cc(C(C)(C)C)on4)c(Cl)c3)c21 | 56% |
| CS(=O)(=O)c1cccc(CNc2nc(Nc3ccc4c(c3)[C@@H]3C[C@@H]4CNC3=O)ncc2C(F)(F)F)c1 | 10% |
| CC(=O)c1c(-c2ccncc2)[nH]c(-c2ccncc2)c1C [GW493036] | 19% |
| Cc1cccc2c(-c3ccncc3)c(-c3ccc(F)cc3)nn12.Cl [GW461487] | 17% |
| CN(c1ccc2c(c1)nc(NCc1ccc(F)cc1)n2C)c1ccnc(Nc2ccc(CS(C)(=O)=O)cc2)n1.Cl [GW813244] | 44% |
| COC(=O)c1cccc(NC(=O)NC2CCN(c3ccnc(NCc4ccc(F)cc4)n3)CC2)c1 [GSK1379860] | 0% |
| COc1cc2c(Nc3ccc(NC(=O)c4ccccc4)cc3)ncnc2cc1OCCCN1CCOCC1 [GSK301329] | 0% |
| Nc1nccc(-c2ccc3c(N)n[nH]c3c2)n1 [GSK1034945] | 0% |
| COc1ccc(Nc2nccc(N3CCC(NC(=O)c4cccc(C#N)c4)C3)n2)cc1 (centres unmarked) [GSK1379730] | 0% |
| N#Cc1cccc(C(=O)NC2CCN(c3ccnc(Nc4ccc(F)cc4)n3)C2)c1 (centres unmarked) [GSK1379708] | 0% |
| CN1CCN(CCNc2nc3cc(Oc4ccc(NC(=O)Nc5cc(C(F)(F)F)ccc5F)cc4)ccc3[nH]2)CC1.Cl.Cl [GW768504] | 27% |
| COc1cccc(OC)c1C(=O)Nc1cccc(-c2nn3ccccc3c2-c2ccnc(Nc3cccc(F)c3)n2)c1 [GSK361065] | 24% |
| Cl.c1ccc(Oc2ccc(Nc3ccnc4cc(-c5ccc(CN6CCNCC6)o5)ccc34)cc2)nc1 [GW567142] | 5% |
| CNC(=O)c1ccccc1Nc1nc(Nc2cccc(CS(C)(=O)=O)c2)ncc1C.O=CO [GSK1520489] | 0% |
| Cn1ccc2ncnc(Oc3ccc(NC(=O)Nc4cncc(C(F)(F)F)c4)c(Cl)c3)c21 | 0% |
| Cc1cccc(-c2nc(Nc3ccncc3)c3sccc3n2)n1 [GW869641] | 32% |

— paper PMC5540273 (PLoS ONE, 2017)
